The source of these data is article PMC7862700, “An all-to-all approach to the identification of sequence-specific readers for epigenetic DNA modifications on cytosine”.

Holding throughout (assay): DAPPL (digital affinity profiling via proximity ligation, sequencing); 10 mM Tris-HCl pH 7.5, 50 mM NaCl, 1 mM DTT, 4% glycerol, room temperature, 30 min; GST-TFs on glutathione beads, 16-mer random dsDNA library, 0.1% formaldehyde crosslink after washing; high values mean tight binding
For one test, the target named is T1, FLI1 (Homo sapiens, UniProt Q01543 1-452).
T1 sequence: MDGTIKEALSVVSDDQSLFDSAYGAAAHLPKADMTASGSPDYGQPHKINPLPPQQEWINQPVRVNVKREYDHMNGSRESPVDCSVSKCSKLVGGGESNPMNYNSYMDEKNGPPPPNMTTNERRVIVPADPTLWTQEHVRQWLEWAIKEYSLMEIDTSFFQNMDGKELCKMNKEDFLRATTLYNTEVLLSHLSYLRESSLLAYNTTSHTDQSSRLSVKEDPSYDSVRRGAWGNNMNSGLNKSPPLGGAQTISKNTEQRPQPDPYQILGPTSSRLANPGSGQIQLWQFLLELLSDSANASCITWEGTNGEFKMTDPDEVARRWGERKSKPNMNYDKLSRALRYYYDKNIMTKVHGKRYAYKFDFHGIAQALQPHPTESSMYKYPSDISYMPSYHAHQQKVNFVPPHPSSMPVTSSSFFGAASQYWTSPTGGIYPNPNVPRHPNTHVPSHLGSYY
The note with it: protein: recombinant; tags: N-terminal GST; dsDNA, one strand shown. In a few lines:
(§1)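 Human transcription factors were made in yeast as GST fusions, captured on glutathione beads and barcoded with DNA. With a tag-only sample included, the pool was incubated with 200 nmole of a random double-stranded 16-mer DNA library in Tris/NaCl/DTT/glycerol buffer at room temperature for 30 min, then crosslinked with 0.1% formaldehyde after washing, ligated by proximity, amplified and sequenced. For binding signal, each hexamer's read frequency for a factor is divided by its frequency for the tag-only sample.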

For another test, the target named is T2, ELK1 (Homo sapiens, UniProt P19419 1-428).
T2 sequence: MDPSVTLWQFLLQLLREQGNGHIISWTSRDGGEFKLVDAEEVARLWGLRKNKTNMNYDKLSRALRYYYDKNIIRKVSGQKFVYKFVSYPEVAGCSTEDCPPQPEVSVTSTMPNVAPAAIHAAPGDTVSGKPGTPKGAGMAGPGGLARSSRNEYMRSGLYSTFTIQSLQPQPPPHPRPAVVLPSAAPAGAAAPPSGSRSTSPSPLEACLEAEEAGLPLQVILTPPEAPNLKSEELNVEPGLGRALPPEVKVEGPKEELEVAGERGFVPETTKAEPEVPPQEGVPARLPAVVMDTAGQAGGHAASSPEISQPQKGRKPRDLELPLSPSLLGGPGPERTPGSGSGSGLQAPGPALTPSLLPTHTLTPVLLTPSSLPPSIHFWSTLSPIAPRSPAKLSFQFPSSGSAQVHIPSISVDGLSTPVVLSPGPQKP
Conditions: protein: recombinant; tags: N-terminal GST; dsDNA, one strand shown. The procedure, abridged: as §1

The target of a further test is T3, GABPA (Homo sapiens, UniProt Q06546 1-454).
T3 sequence: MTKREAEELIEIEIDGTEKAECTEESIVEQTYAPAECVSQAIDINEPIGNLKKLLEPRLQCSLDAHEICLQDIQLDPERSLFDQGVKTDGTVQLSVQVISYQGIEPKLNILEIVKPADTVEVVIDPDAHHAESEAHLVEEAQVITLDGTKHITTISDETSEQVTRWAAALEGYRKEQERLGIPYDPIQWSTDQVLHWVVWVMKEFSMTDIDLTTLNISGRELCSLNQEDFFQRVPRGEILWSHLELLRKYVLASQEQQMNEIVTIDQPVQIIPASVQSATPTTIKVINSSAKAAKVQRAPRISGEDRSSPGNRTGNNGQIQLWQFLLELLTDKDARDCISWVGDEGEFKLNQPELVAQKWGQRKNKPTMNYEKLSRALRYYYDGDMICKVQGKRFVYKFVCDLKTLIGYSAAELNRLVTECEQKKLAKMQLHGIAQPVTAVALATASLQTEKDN
The note with it: protein: recombinant; tags: N-terminal GST; dsDNA, one strand shown. In a few lines:
as §1

Another test addresses T4, ERG (Homo sapiens, UniProt P11308 1-479).
T4 sequence: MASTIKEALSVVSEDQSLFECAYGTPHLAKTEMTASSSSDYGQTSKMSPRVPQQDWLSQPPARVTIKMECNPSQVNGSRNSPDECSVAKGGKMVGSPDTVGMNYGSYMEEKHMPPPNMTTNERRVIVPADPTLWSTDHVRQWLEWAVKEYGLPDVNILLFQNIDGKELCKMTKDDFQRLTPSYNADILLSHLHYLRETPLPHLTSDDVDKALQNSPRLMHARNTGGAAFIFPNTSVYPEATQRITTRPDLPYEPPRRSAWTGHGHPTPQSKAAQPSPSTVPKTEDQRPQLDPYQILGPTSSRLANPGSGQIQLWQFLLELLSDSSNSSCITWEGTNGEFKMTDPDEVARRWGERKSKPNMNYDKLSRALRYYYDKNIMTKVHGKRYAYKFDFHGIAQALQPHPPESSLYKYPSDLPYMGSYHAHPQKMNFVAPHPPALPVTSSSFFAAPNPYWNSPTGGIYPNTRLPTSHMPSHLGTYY
The note with it: protein: recombinant; tags: N-terminal GST; dsDNA, one strand shown. The procedure, abridged:
as §1

Another test addresses ELF1 (Homo sapiens, UniProt P32519 1-619). Conditions: protein: recombinant; tags: N-terminal GST; dsDNA, one strand shown. In a few lines: as §1
The target in another test is T5, EHF (Homo sapiens, UniProt Q9NZC4 1-300).
T5 sequence: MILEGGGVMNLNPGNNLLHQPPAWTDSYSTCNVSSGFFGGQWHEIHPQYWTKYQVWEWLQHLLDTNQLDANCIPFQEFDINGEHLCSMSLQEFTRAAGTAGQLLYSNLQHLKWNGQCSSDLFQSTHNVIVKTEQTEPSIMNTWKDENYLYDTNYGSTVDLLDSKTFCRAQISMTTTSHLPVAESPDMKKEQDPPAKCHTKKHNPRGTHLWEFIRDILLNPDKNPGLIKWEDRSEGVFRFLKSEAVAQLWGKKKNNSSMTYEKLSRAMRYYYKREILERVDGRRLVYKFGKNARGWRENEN
The note with it: protein: recombinant; tags: N-terminal GST; dsDNA, one strand shown. The procedure, abridged: as §1

The target of another test is SPI1 (Homo sapiens, UniProt P17947 1-270). The note with it: protein: recombinant; tags: N-terminal GST; dsDNA, one strand shown. In a few lines: as §1
The target of another test is SPIB (Homo sapiens, UniProt Q01892 1-262). The note with it: protein: recombinant; tags: N-terminal GST; dsDNA, one strand shown. The procedure, abridged:
as §1

For the next test, the target named is T6, ELK3 (Homo sapiens, UniProt P41970 1-407).
T6 sequence: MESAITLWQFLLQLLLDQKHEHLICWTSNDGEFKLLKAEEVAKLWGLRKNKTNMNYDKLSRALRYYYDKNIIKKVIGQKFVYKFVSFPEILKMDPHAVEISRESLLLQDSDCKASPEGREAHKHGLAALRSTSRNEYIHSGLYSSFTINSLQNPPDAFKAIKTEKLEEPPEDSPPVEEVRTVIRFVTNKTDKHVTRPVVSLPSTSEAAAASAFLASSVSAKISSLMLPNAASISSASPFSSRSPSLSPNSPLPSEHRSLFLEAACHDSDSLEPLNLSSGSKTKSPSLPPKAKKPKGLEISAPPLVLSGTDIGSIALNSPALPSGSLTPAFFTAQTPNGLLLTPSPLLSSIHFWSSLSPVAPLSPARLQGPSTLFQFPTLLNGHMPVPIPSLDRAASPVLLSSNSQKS
Conditions: protein: recombinant; tags: N-terminal GST; dsDNA, one strand shown. The procedure, abridged: as §1

Another test deals with T7, FEV (Homo sapiens, UniProt Q99581 1-238).
T7 sequence: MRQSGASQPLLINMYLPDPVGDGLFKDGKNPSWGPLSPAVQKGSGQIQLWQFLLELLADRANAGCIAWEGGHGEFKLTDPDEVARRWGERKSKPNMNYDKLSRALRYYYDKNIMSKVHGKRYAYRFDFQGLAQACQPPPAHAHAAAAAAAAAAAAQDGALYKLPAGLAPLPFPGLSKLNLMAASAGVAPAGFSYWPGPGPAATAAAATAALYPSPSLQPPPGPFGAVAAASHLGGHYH
The note with it: protein: recombinant; tags: N-terminal GST; dsDNA, one strand shown. The procedure, abridged: as §1

The next test concerns the target ETV5 (Homo sapiens, UniProt P41161 1-510). The note with it: protein: recombinant; tags: N-terminal GST; dsDNA, one strand shown. The procedure, abridged:
as §1

In a further test the target is HSF1 (Homo sapiens, UniProt Q00613 1-529). Conditions: protein: recombinant; tags: N-terminal GST; chain copies: 3; dsDNA, one strand shown. In a few lines: as §1
A further test has as its target T8, SPIC (Homo sapiens, UniProt Q8N5J4 1-248).
T8 sequence: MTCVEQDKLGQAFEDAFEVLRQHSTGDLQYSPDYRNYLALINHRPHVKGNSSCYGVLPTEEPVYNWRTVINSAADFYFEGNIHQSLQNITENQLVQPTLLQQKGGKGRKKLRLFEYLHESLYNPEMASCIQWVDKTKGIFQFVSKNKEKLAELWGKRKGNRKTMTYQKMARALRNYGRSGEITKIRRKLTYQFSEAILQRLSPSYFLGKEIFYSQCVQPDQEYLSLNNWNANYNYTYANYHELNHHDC
Conditions: protein: recombinant; tags: N-terminal GST; dsDNA, one strand shown. In a few lines:
as §1

Another test addresses ELF4 (Homo sapiens, UniProt Q99607 1-663). Conditions: protein: recombinant; tags: N-terminal GST; dsDNA, one strand shown. In a few lines: as §1
For another test, the target named is T9, ELK4 (Homo sapiens, UniProt P28324-2 1-405).
T9 sequence: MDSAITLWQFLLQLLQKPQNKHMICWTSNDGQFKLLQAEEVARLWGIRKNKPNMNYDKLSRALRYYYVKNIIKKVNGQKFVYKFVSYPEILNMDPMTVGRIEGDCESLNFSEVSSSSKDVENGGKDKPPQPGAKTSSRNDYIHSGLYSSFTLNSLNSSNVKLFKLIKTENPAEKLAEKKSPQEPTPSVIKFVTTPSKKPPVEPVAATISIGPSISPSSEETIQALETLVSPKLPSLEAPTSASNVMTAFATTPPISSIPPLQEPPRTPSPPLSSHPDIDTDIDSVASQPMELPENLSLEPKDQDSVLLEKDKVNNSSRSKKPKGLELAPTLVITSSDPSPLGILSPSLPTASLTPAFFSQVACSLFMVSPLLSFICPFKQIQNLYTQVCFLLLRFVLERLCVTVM
The note with it: protein: recombinant; tags: N-terminal GST; dsDNA, one strand shown. In a few lines:
as §1

A further test deals with T10, ETV2 (Homo sapiens, UniProt O00321 1-342).
T10 sequence: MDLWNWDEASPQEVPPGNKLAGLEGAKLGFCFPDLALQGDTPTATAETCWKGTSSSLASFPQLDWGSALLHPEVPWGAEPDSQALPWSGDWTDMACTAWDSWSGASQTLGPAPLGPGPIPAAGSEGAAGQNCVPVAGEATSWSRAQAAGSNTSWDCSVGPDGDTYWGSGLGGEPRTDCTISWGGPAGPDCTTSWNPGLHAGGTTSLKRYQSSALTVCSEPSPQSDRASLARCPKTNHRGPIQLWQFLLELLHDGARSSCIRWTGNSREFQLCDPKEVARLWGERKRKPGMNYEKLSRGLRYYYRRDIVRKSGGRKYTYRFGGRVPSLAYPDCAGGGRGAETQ
Conditions: protein: recombinant; tags: N-terminal GST; dsDNA, one strand shown. The procedure, abridged: as §1

The target of the next test is T11, ELF3 (Homo sapiens, UniProt P78545 1-371).
T11 sequence: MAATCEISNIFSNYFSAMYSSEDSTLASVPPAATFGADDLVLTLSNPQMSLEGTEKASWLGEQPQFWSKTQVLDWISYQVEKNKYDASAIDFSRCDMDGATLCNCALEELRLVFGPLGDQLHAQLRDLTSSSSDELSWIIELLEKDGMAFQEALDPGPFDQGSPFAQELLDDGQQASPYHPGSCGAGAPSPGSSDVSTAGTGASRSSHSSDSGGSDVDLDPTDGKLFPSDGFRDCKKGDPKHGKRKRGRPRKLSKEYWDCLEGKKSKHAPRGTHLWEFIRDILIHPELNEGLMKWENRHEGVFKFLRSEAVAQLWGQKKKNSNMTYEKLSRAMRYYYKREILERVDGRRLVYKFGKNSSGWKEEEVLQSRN
Conditions: protein: recombinant; tags: N-terminal GST; dsDNA, one strand shown. The procedure, abridged: as §1

A further test deals with CRX (Homo sapiens, UniProt O43186 1-299). Conditions: protein: recombinant; tags: N-terminal GST; dsDNA, one strand shown. The procedure, abridged:
as §1

A further test has as its target ETV1 (Homo sapiens, UniProt P50549 1-477). The note with it: protein: recombinant; tags: N-terminal GST; dsDNA, one strand shown. The procedure, abridged: as §1

Chain of SPIB (Q01892 whole entry): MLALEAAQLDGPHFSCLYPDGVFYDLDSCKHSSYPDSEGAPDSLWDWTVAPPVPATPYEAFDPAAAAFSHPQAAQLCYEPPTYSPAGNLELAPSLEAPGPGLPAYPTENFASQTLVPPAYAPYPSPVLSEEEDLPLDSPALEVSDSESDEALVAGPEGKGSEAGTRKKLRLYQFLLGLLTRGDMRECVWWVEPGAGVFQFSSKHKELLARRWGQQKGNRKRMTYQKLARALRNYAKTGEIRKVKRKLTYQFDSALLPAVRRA
Chain of ELF4 (Q99607 whole entry): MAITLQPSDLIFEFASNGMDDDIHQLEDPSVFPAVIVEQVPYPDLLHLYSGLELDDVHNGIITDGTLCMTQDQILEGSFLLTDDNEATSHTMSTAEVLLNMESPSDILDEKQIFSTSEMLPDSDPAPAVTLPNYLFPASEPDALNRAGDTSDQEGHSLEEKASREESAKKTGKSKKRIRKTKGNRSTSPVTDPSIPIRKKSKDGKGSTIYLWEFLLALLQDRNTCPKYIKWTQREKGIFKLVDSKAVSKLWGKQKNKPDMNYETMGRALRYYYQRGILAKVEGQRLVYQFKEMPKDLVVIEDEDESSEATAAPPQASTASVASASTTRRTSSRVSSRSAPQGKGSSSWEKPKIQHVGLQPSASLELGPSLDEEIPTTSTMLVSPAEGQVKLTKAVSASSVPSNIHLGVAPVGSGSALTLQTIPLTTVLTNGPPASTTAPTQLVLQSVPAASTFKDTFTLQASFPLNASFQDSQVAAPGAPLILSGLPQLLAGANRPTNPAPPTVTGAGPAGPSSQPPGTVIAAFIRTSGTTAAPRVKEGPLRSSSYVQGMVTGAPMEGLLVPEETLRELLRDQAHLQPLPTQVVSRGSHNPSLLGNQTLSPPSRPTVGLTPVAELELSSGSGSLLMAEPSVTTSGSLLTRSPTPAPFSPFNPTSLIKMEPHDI
Chain of HSF1 (Q00613 whole entry): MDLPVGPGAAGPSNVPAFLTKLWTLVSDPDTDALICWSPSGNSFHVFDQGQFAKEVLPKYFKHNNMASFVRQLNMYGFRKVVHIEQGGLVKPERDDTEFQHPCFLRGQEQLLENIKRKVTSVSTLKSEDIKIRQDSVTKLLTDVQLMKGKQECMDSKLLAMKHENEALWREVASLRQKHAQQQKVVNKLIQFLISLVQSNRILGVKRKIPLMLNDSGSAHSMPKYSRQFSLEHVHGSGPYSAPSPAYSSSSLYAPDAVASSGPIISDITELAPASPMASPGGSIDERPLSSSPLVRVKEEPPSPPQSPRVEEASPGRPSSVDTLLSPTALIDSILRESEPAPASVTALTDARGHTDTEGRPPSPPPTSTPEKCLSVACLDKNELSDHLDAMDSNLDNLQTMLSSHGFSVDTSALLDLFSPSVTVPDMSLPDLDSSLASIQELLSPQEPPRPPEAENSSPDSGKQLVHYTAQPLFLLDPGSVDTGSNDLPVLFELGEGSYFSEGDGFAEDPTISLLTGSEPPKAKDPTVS
Chain of ETV5 (P41161 whole entry): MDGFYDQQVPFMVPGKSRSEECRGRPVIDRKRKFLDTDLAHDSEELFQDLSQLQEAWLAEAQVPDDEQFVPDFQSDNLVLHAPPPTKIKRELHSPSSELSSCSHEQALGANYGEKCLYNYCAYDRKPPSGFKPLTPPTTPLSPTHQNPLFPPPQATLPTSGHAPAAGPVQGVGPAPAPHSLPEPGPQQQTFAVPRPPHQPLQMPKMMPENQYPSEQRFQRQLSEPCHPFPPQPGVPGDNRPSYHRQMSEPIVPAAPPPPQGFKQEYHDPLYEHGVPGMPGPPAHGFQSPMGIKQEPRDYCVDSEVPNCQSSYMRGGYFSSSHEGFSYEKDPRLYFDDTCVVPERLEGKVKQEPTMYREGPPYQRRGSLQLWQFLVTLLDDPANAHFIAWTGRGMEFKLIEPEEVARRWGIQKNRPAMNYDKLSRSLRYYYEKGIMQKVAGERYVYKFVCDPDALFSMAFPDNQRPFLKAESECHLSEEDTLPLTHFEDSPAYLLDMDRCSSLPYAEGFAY
Chain of ETV1 (P50549 whole entry): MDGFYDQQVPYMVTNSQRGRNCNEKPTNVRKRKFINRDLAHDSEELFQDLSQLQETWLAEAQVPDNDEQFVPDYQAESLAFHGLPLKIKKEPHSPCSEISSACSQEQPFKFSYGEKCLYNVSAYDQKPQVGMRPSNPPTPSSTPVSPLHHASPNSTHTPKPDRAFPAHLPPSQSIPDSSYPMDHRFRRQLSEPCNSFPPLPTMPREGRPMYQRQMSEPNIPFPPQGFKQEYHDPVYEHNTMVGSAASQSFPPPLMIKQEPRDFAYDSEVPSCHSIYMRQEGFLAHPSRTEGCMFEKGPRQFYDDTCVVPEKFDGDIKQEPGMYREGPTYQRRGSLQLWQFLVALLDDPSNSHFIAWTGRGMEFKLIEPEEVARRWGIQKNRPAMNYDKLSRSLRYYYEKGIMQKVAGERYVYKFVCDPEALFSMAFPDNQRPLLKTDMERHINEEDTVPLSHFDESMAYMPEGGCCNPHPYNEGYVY
Chain of CRX (O43186 whole entry): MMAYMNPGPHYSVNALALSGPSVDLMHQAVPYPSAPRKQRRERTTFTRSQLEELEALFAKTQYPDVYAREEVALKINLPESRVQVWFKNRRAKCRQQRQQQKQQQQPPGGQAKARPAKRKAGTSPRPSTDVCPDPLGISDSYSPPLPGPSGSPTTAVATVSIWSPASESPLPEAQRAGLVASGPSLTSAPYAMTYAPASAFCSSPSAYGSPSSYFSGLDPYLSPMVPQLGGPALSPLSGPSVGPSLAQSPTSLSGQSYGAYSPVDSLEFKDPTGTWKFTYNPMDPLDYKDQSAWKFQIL
Chain of ELF1 (P32519 whole entry): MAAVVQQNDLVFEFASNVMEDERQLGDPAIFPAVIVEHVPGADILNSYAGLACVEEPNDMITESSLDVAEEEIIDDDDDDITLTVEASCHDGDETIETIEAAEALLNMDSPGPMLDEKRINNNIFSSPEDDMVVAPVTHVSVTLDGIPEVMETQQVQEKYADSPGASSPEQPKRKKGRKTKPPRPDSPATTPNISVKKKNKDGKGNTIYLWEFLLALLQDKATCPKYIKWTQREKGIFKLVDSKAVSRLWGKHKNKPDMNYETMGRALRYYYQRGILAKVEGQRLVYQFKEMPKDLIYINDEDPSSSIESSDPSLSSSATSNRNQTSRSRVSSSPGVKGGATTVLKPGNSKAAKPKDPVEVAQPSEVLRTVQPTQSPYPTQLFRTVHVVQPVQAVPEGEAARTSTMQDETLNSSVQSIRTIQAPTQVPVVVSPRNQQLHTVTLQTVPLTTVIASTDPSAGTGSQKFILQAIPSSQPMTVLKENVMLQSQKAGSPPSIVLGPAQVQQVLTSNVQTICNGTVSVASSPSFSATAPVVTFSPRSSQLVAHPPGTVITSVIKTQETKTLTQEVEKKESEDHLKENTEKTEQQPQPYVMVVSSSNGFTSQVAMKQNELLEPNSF

As to TTGTAC, the binding signal in the test with FLI1 was 1.37 fold enrichment (6-mer frequency, TF over GST control); in the test with ELK1, 1.51 fold enrichment (6-mer frequency, TF over GST control); in the test with GABPA, 1.32 fold enrichment (6-mer frequency, TF over GST control); with ERG, 1.33 fold enrichment (6-mer frequency, TF over GST control); in the test with ELF1, 1.41 fold enrichment (6-mer frequency, TF over GST control); with EHF it was 1.33 fold enrichment (6-mer frequency, TF over GST control). The binding signal was 1.39 fold enrichment (6-mer frequency, TF over GST control) in the test with SPI1; 1.44 fold enrichment (6-mer frequency, TF over GST control) with SPIB; 1.18 fold enrichment (6-mer frequency, TF over GST control) with ELK3; 1.52 fold enrichment (6-mer frequency, TF over GST control) in the test with FEV; 1.48 fold enrichment (6-mer frequency, TF over GST control) with ETV5; 1.24 fold enrichment (6-mer frequency, TF over GST control) in the test with HSF1. Besides, the binding signal with SPIC is 1.46 fold enrichment (6-mer frequency, TF over GST control); with ELF4, 1.47 fold enrichment (6-mer frequency, TF over GST control); with ELK4 it was 1.55 fold enrichment (6-mer frequency, TF over GST control); in the test with ETV2, 1.48 fold enrichment (6-mer frequency, TF over GST control); in the test with ELF3, 1.39 fold enrichment (6-mer frequency, TF over GST control); with CRX it was 1.2 fold enrichment (6-mer frequency, TF over GST control). Moreover, the binding signal in the test with ETV1 was 1.24 fold enrichment (6-mer frequency, TF over GST control).
